Assay outcomes as filed in PubChem BioAssay.
TRHR enhancer-1: allosteric enhancers of human TRH receptor; TRHR cells, fluo-8 calcium fluorescence, EC20 TRH enhancement; hit rate 0.66% among 360,000; enhancement, % at 2 µM; AID 493056; P34981; in the data active = enhancement above about 30%; also: 0% is about no effect
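Enhancer read-out: after compound pinning and an initial kinetic agonist-mode read, an EC20 of TRH (10 nM final) was injected and fluo-8 calcium signal (Ex 480/Em 530) followed at 1 s/cycle for 100 cycles in TRHR-expressing cells.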
D1 potentiator: human D1 dopamine receptor positive modulation; HEK293 TREx D1 cells, calcium flux, dopamine EC20 potentiation; potentiation, % at 10 µM; hit rate 0.036% among 360,000; in the data active = potentiation above about 30%; also: 0% is about no effect
D1 ag: agonists of human D1 dopamine receptor; P21728; HEK293 T-REx D1 cells, calcium flux, agonist mode; activation, % at 2 µM; hit rate 1% among 360,000; AID 504660; in the data active = activation above about 30%; also: 0% is about no effect
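Inducible HEK293 T-REx D1 cells, force-coupled to calcium signalling, were plated at 4000 cells/well with tetracycline and held overnight at 30 C. After no-wash calcium dye loading, compound-evoked calcium rise over 180 s flagged agonists.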
D1 antagonist: blocks dopamine activation of the human D1 receptor | hit rate 3.2% among 360,000 | AID 504652 | HEK293 TREx D1 cells, calcium flux, dopamine EC80; stronger effect = lower value | activity change, negative = inhibition, % at 10 µM | P21728; in the data active = activity change below about -30%; also: % is scaled to controls: 0 for no effect and ±100 for the full control effect
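Kinetic fluorescence of a calcium dye serves as the read-out. D1-expressing Hek293 Trex cells, induced overnight at 30 C, are exposed to compound for 180 s before an EC80 dopamine addition, then read 180 s further.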
TRHR agonist-1: TRH receptor (human) agonism | hit rate 0.18% among 360,000 | P34981 | TRHR cells, calcium flux fluo-8, FDSS agonist mode | activation, % at 2 µM; in the data active = activation above about 30%; also: 0% is about no effect
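Steps: seed TRHR cells overnight; add fluo-8 no-wash Ca dye, RT 30 min–1.5 h; record 10 s baseline; pin-transfer compounds; monitor fluorescence 1 cycle/s for the agonist window. Calcium increases flag candidate agonists.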
USP1-UAF1 inh: inhibitors of human USP1/UAF1 deubiquitinase. O94782. recombinant USP1/UAF1, Ub-Rhodamine cleavage fluorescence. Potency, µM (highest dose often 57.1 µM), for inactives: at the top dose activity change, negative = inhibition, actives largely listed as inhibitors. hit rate 0.23% among 390,000; also: potency is read from the fitted curve at half-maximal effect; % is scaled to controls: 0 for no effect and ±100 for the full control effect; nearly all actives have a fitted effect of over 60% in size
Target sequence (O94782 whole entry, looked up): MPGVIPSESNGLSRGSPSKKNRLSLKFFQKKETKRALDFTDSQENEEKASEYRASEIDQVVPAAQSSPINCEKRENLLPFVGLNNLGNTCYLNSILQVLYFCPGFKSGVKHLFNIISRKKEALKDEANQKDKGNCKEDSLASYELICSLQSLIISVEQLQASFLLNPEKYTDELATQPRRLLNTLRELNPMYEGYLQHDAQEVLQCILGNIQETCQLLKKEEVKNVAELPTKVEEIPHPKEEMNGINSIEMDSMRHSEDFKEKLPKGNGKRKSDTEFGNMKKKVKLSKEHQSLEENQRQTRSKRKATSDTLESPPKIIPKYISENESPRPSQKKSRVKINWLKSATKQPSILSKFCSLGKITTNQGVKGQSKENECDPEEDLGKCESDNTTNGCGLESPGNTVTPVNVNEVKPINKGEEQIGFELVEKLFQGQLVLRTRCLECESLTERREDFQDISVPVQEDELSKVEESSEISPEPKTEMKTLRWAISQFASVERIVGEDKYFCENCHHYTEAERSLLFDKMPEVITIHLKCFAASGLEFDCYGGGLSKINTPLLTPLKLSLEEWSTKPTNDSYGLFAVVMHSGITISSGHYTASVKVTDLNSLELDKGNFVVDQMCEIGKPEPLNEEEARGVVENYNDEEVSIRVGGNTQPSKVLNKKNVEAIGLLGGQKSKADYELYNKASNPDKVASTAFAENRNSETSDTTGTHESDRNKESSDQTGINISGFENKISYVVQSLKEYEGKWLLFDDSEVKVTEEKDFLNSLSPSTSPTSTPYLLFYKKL
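In this screen, compounds sit with the deubiquitinase complex (1nM) for 15 min at room temperature before Ub-Rho is added at 150nM final. Fluorescence rise is then followed for 6 reads every 60 seconds.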
TRHR enhancer-2: human TRH receptor allosteric enhancement confirmation; 970 tested, under 10 active; TRH receptor cell assay, enhancer confirmation qHTS; activity change, negative = inhibition, % at 46.1 µM; shares compounds with TRHR enhancer-1; AID 493076;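 also: compound effect scored on response to added TRH at EC20 of 10 nM; 0% is about no effect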
TRHR agonist-2: confirmation of human TRH receptor agonists | shares compounds with TRHR enhancer-1 | TRHR-expressing cells, agonist activation read-out | Potency, µM (top dose mostly 46.1 µM), inactives show at the highest dose activation, most hits filed as activators | hit rate 8% among 970 | AID 493078; also: potency is read from the fitted curve at half-maximal effect; 0% is about no effect; nearly all actives have a fitted effect of over 75% in size
An asterisk follows results filed as active; ? = inconclusive; nt = no result shown. The list is not random: actives were taken first. Their share in the collection is about 4.4%. Unless noted, calls follow the shape of the dose curve; as a rule, active = well fitted curve in the direction sought with a large enough effect; inconclusive = small, poorly fitted or top-dose-only effect, or another doubt; inactive = no such curve, though single readings can be large; an effect the other way counts as inactive or inconclusive.

SMILES | TRHR enhancer-1 | D1 potentiator | D1 ag | D1 antagonist | TRHR agonist-1 | USP1-UAF1 inh | TRHR enhancer-2 | TRHR agonist-2
C=CCNC(=O)C(=O)NCC1CCCN1CC (configuration not stated) | 42* | 0 | 3 | 13 | 1 | -20% | -4 | 0%
CCOC(=O)c1c(C)n(-c2ccccc2)c2ccc(O)cc12 | 46* | -6 | 4 | -70* | -1 | 1% | -4 | 2%
COC(=O)c1sc2nc(C)cc(C)c2c1N | 1 | -4 | 0 | -11 | -1 | -12% | nt | nt
Cc1cc(C)cc(NC(=O)c2cc(CN3CCCC3)on2)c1 | 6 | -2 | 0 | 6 | 0 | -10% | nt | nt
COC(=O)C1=C(C(=O)c2ccccc2)C(c2ccccc2)n2nnnc2N1 (configuration not stated) | 62* | -5 | 3 | 1 | 1 | -15% | 1 | -1%
C/C=C/c1ccc(OCCCCNCc2ccco2)c(OC)c1 | 69* | -3 | 17 | 3 | 0 | -23% | ? | ?
CCOc1ccc(NC(=O)Nc2nc3ccc(S(C)(=O)=O)cc3s2)cc1 | 58* | 1 | 0 | -2 | 1 | -19% | -1 | -1%
c1ccc2c(c1)OCC(c1csc3ncnc(N4CCCCC4)c13)O2 (configuration not stated) | -3 | -6 | 1 | -18 | 0 | -3% | nt | nt
Nc1nonc1C(=O)OCC(=O)N1CCOCC1 | 3 | 2 | 4 | -18 | 0 | -22% | nt | nt
Cc1c(/C=N/O)c2ccccn2c1C=O | 60* | -10 | 2 | 7 | 0 | -19% | 0 | 1%
CCC(C)NC(=O)Cn1c(=O)c2cccn2c2ccc(F)cc21 (configuration not stated) | -1 | -4 | 2 | 6 | 0 | 6% | nt | nt
Cn1c(SCC(=O)NCc2ccco2)nnc1-c1ccc(S(=O)(=O)N2CCOCC2)cc1 | 47* | -3 | 0 | 9 | 0 | -15% | -3 | -1%
CCOC(=O)c1cccc(NC(=O)[C@H](CSCc2ccccc2)N2Cc3ccccc3C2=O)c1 | 0 | -4 | 7 | 8 | 1 | ? | nt | nt
Cc1ccccc1CNC(=O)c1nn(-c2ccccc2F)nc1CO | -1 | 1 | 1 | -2 | 1 | -3% | nt | nt
Cc1cc(NC(=O)C2C3C(=O)N(c4cccnc4)C(C(=O)NC(C)(C)C)C34C=CC2(C)O4)no1 (configuration not stated) | 42* | -8 | 3 | -10 | 0 | -14% | 2 | 5%
CCOC(=O)c1c(C)[nH]c(C)c1S(=O)(=O)N1CCCC(C(=O)Nc2ccccc2OCC)C1 (configuration not stated) | -6 | -3 | 3 | 8 | 0 | -1% | nt | nt
COc1cccc(NC(=O)Cn2c(=O)n(CCCCC(=O)NCc3ccccc3Cl)c(=O)c3ccccc32)c1 | 3 | 2 | 1 | 5 | 0 | -21% | nt | nt
O=C(NCc1cccnc1)C1CCN(S(=O)(=O)c2cccs2)CC1 | -1 | -5 | 1 | 9 | 1 | -18% | nt | nt
C/C(=N\Nc1cc(C)nc(-c2ccccc2O)n1)c1ccccc1 | 19 | 20 | 3 | 2 | 0 | -25% | nt | nt
COc1cc(CNCc2ccccn2)ccc1OCC(=O)NC1CCCCC1 | 45* | 0 | 0 | 3 | -1 | -11% | 1 | -1%
CCc1ccccc1NC(=O)NC1CCCCC1 | 48* | 0 | 3 | 2 | 0 | -7% | -3 | 0%
CN(C)CCCN1C(=O)c2cccc3c(Br)ccc(c23)C1=O | -2 | 3 | 8 | 26 | 7 | -28% | nt | nt
O=C(NCc1cn(-c2ccccc2)nc1-c1ccccc1)c1ccc([N+](=O)[O-])cc1 | 44* | -1 | 1 | -9 | 1 | -19% | -7 | -1%
Cc1ccc(S(=O)(=O)Nc2cc3c(cc2N2CCOCC2)n(C)c(=O)n3C)c(C)c1 | 4 | 3 | 0 | -18 | 0 | -18% | nt | nt
Cc1ccc(CNC(=O)c2ccc(CN3CC(=O)N4CCCCC4C3=O)cc2)cc1 (configuration not stated) | 14 | 3 | -1 | 10 | 0 | 7% | nt | nt
SMILES | TRHR enhancer-1 | D1 potentiator | D1 ag | D1 antagonist | TRHR agonist-1 | USP1-UAF1 inh | TRHR enhancer-2 | TRHR agonist-2
Cc1cc(C)cc(NC(=O)Nc2c[nH]c(=O)[nH]c2=O)c1 | -6 | -3 | 4 | -1 | 1 | -24% | nt | nt
O=C(COC(=O)c1cnccn1)Nc1c(Cl)cc(Cl)cc1Cl | 47* | 2 | -1 | -3 | 1 | -5% | -2 | -1%
Cn1c(=O)c2sccc2n2c(CCCC(=O)NCc3cccnc3)nnc12 | 42* | -2 | 4 | 1 | 0 | -9% | -7 | -1%
CN1CCN(C(=S)NC(=O)c2cccc([N+](=O)[O-])c2)CC1 | 50* | 1 | -1 | 2 | 0 | ? | -3 | -1%
CC1=Nc2ccccc2/C1=C/c1sc(=S)n(-c2cccc(C(=O)O)c2)c1O | -6 | 3 | 49* | -5 | 29 | 28µM* | 2 | 21µM*
c1ccc2c(c1)ncn2CCCCOc1ccc2c(c1)CCC2 | 51* | 6 | 7 | -12 | -1 | -20% | -8 | -1%
Cc1cc(NC(=O)COCc2cc(-c3ccc(F)cc3)on2)ccc1Br | 24 | -1 | 11 | 1 | 3 | ? | nt | nt
COc1cccc(Nc2nc3ccc(OC)cc3s2)c1 | 13 | 1 | -1 | 17 | 0 | ? | nt | nt
COc1ccc(N(C(C)C(=O)N(C)Cc2ccccc2)S(C)(=O)=O)cc1 (configuration not stated) | 50* | 0 | 2 | 5 | 0 | -15% | 1 | 0%
CC(=O)Nc1cccc(C(=O)/C=C/c2ccco2)c1 | -3 | -3 | 1 | -7 | 2 | -9% | nt | nt
CN1/C(=C\C(=S)NC(=O)c2ccc([N+](=O)[O-])cc2)C(C)(C)c2ccccc21 | 48* | -5 | 1 | -5 | -1 | 2% | -4 | 2%
Cc1ccc(NC(=O)NNC(=O)COc2ccc3ccccc3c2)cc1 | -2 | -5 | 0 | 2 | 0 | 2% | nt | nt
COc1ccccc1C(C(=O)NC1CCCCC1)N(C(=O)c1csnn1)C1CC1 (configuration not stated) | -3 | nt | 4 | -18 | 0 | -8% | nt | nt
